Where “and” joins values, the source holds several entries; their conditions need not be identical. Equal entries are not always repeated. Records with an inconclusive call do not appear. A structure can be active in one record and inactive in another. Calls of active or inactive are those of the source. How the source made its calls, unless noted: active means hit-call score of the fitted dose curve at least 0.9, where 1 is the maximum; inconclusive means response in the unintended direction; inactive means score below 0.9.

Test [1] addresses Bile acid receptor (Homo sapiens) (UniProt Q96RI1). In words: OT_FXR_FXRSRC1_1440: Odyssey Thera (OT) 24-hour HEK293T Protein-Complementation Assay for Farnesoid X receptor/SRC-1 Co-activator (AID 2283384). Put shortly: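 Cell-based binding reporter: interaction of FXR with SRC-1 brings reporter fragments together, giving a fluorescence signal read 24 h after dosing of HEK293T cells.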

Test [2] deals with Retinoic acid receptor RXR-alpha (Homo sapiens) (UniProt P19793). In words: OT_NURR1_NURR1RXRa_0480: Odyssey Thera (OT) 8-hour HEK293T Protein Complementation Assay for Nurr1/retinoid X receptor (RXR) (AID 2283385). Put shortly:
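Compounds are applied to HEK293T cells carrying Nurr1 and RXRα linked to reporter fragments. After 8 h, fluorescence intensity reports heterodimer formation, with DMSO as baseline.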

Test [3] has the same target. In words: OT_NURR1_NURR1RXRa_1440: Odyssey Thera (OT) 24-hour HEK293T Protein Complementation Assay for Nurr1/retinoid X receptor (RXR) (AID 2283386). In outline:
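Measured as fluorescence from a reconstituted split reporter, this 24 h HEK293T complementation assay scores compound-induced gain of Nurr1/RXRα association relative to DMSO.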

Test [4] concerns the target Peroxisome proliferator-activated receptor gamma (Homo sapiens) (UniProt P37231). In words: OT_PPARg_PPARgSRC1_0480: Odyssey Thera (OT) 8-hour Protein-Complementation Assay for Peroxisome Proliferator-activated Receptor Gamma / SRC-1 Co-activator (AID 2283387).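 Further: nuclear to cytoplasmic split Venus YFP fluorescence ratio reporting PPARg SRC-1 interaction.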 In outline: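 Read-out: 488 nm N/C fluorescence ratio from complemented Venus YFP fragments, ≥350 cells per image, gain-of-signal fitted against DMSO baseline. Fusions of PPARg/SRC-1 with IFP1/IFP2 expressed transiently in HEK293T; compounds applied 8 h.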

Test [5] has the same target. In words: OT_PPARg_PPARgSRC1_1440: Odyssey Thera (OT) 24-hour Protein-Complementation Assay for Peroxisome Proliferator-activated Receptor Gamma/ SRC-1 Co-activator (AID 2283388).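 Further: nuclear to cytoplasmic ratio of reconstituted Venus YFP fluorescence in fixed imaged cells.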 Put shortly: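 Readout: nuclear-to-cytoplasmic 488 nm fluorescence ratio, ≥350 cells per image, 8 images per well, after 24 h compound exposure of HEK293T expressing PPARg/SRC-1 split-YFP fusions. Activity fitted in positive direction against DMSO.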

Read-out in test [6]: Tumor necrosis factor receptor superfamily member 6 (Homo sapiens) (UniProt P25445)
In words: LTEA_HepaRG_FAS: Life Technologies and Expression Analysis (LTEA) Assay for Fas cell surface death receptor (FAS) using HepaRG (AID 2283447; active means hit-call score of the fitted dose curve at least 0.9, where 1 is the maximum; inactive means score below 0.9). The settings on record: mRNA level, 48 h; actives raise or lower the signal. In outline: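 Differentiated human HepaRG cells, pre-cultured 48 h, were exposed in duplicate for 48 h to 8-point half-log concentrations (top 100 uM, 0.5% DMSO) in serum-free induction medium; FAS mRNA measured by qRT-PCR, normalized to ACTB/GAPDH/POLR2A, bidirectional fit versus DMSO.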

Read-out in test [7]: Fatty acid synthase (Homo sapiens) (UniProt P49327)
In words: LTEA_HepaRG_FASN: Life Technologies and Expression Analysis (LTEA) Assay for Fatty Acid Synthase (FASN) using HepaRG (AID 2283448; active means hit-call score of the fitted dose curve at least 0.9, where 1 is the maximum; inactive means score below 0.9). The settings on record: mRNA level, 48 h; actives raise or lower the signal. Put shortly:
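Transcript-level assay: HepaRG liver cells are treated for 48 h across an eight-point range topping at 100 uM, and FASN mRNA, normalized to three housekeeping genes, is compared with DMSO controls in both directions.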

Read-out in test [8]: Cyclin D2 (CCND2), CCND2 (gene 894)
In words: LTEA_HepaRG_CCND2: Life Technologies and Expression Analysis (LTEA) Assay for Cyclin D2 (CCND2) using HepaRG (AID 2283449; active means hit-call score of the fitted dose curve at least 0.9, where 1 is the maximum; inactive means score below 0.9;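 further: CCND2 transcript measured by TaqMan qRT-PCR and normalised to three housekeeping genes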). The settings on record: mRNA level, 48 h; actives raise or lower the signal. In outline: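 Differentiated human HepaRG cells were exposed for 48 h in serum-free induction medium to eight half-log concentrations topping at 100 uM (0.5% DMSO vehicle). CCND2 mRNA was quantified by TaqMan qRT-PCR, normalised to ACTB, GAPDH and POLR2A, and fitted bidirectionally against DMSO.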

Read-out in test [9]: Cyclin D1 (CCND1), CCND1 (gene 595)
In words: LTEA_HepaRG_CCND1: Life Technologies and Expression Analysis (LTEA) Assay for Cyclin D1 (CCND1) using HepaRG (AID 2283451; active means hit-call score of the fitted dose curve at least 0.9, where 1 is the maximum; inactive means score below 0.9). The settings on record: mRNA level, 48 h; actives raise or lower the signal. In outline: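 qRT-PCR (Fluidigm 96.96 array) read-out of transcript level, housekeeping-normalized (ACTB/GAPDH/POLR2A). HepaRG cells, 48 h chemical exposure, 8-point half-log series from 100 uM, 0.5% DMSO vehicle; gain or loss relative to DMSO baseline.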

Read-out in test [10]: catalase (CAT), CAT (gene 847)
In words: LTEA_HepaRG_CAT: Life Technologies and Expression Analysis (LTEA) Assay for catalase (CAT) using HepaRG (AID 2283452; active means hit-call score of the fitted dose curve at least 0.9, where 1 is the maximum; inactive means score below 0.9). The settings on record: mRNA level, 48 h; actives raise or lower the signal. Put shortly: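 Differentiated HepaRG cells in serum-free induction medium were dosed 48 h in duplicate, eight half-log concentrations from 100 uM in 0.5% DMSO. Transcript measured by TaqMan qRT-PCR, normalised to ACTB/GAPDH/POLR2A, fitted bidirectionally against DMSO.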

Read-out in test [11]: flavin-containing dimethylaniline monooxygenases 3 (FMO3), FMO3 (gene 2328)
In words: LTEA_HepaRG_FMO3: Life Technologies and Expression Analysis (LTEA) Assay for flavin-containing dimethylaniline monooxygenases 3 (FMO3) using HepaRG (AID 2283453; active means hit-call score of the fitted dose curve at least 0.9, where 1 is the maximum; inactive means score below 0.9;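 on AC50: FMO3 transcript by TaqMan qRT-PCR normalized to ACTB GAPDH and POLR2A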). The settings on record: mRNA level, 48 h; actives raise or lower the signal. Put shortly: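 HepaRG, 48 h exposure, 8-pt half-log series from 100 uM, 0.5% DMSO vehicle, duplicates; FMO3 transcript by Fluidigm TaqMan qRT-PCR, housekeeping-normalized; gain/loss fit vs DMSO.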

Read-out in test [12]: Cytochrome P450 (CYP1A1), CYP1A1 (gene 1543)
In words: LTEA_HepaRG_CYP1A1: Life Technologies and Expression Analysis (LTEA) Assay for Cytochrome P450 (CYP1A1) using HepaRG (AID 2283454; active means hit-call score of the fitted dose curve at least 0.9, where 1 is the maximum; inactive means score below 0.9). The settings on record: mRNA level, 48 h; actives raise or lower the signal. In outline: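 qRT-PCR read-out: CYP1A1 transcript normalized to three housekeeping genes, fitted bidirectionally against 0.5% DMSO vehicle baseline. Human HepaRG cells, 48 h chemical exposure, 8-point half-log series topping at 100 uM.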

Read-out in test [13]: CFLAR gene, CFLAR (gene 8837)
In words: LTEA_HepaRG_CFLAR: Life Technologies and Expression Analysis (LTEA) Assay for CFLAR gene using HepaRG (AID 2283455; active means hit-call score of the fitted dose curve at least 0.9, where 1 is the maximum; inactive means score below 0.9). The settings on record: mRNA level, 48 h; actives raise or lower the signal. Put shortly:
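HepaRG cells were plated for 48 h, switched to serum-free induction medium, then exposed in duplicate for 48 h to 8 concentrations (top 100 uM, half-log steps, 0.5% DMSO). CFLAR mRNA was measured by qRT-PCR, normalized to ACTB, GAPDH and POLR2A.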

Read-out in test [14]: Cyclin Dependent Kinase Inhibitor 1A (CDKN1A), CDKN1A (gene 1026)
In words: LTEA_HepaRG_CDKN1A: Life Technologies and Expression Analysis (LTEA) Assay for Cyclin Dependent Kinase Inhibitor 1A (CDKN1A) using HepaRG (AID 2283450; active means hit-call score of the fitted dose curve at least 0.9, where 1 is the maximum; inactive means score below 0.9). The settings on record: mRNA level, 48 h; actives raise or lower the signal. In outline: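 HepaRG, 48 h dosing, 8-pt half-log series from 100 uM top, 0.5% DMSO vehicle, duplicates. Readout: TaqMan qRT-PCR of CDKN1A transcript, housekeeping-normalized (ACTB, GAPDH, POLR2A). Up/down curve fit relative to DMSO.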

Test [15] can be described thus: CEETOX_H295R_PROG: CeeTox H295R High-throughput Steroidogenesis Assay for Progesterone (PROG) (AID 2283442; active means hit-call score of the fitted dose curve at least 0.9, where 1 is the maximum; inactive means score below 0.9;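 further: human H295R adrenal cells primed with 10 µM forskolin before dosing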). The settings on record: actives raise or lower the signal. In outline: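 Progesterone read-out: HPLC-MS/MS on MTBE extracts of conditioned medium after 48 h chemical exposure of forskolin-primed (10 uM, 48 h) H295R cells. Gain or loss of signal was fitted relative to DMSO baseline.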

Peroxisome proliferator-activated receptor gamma (Homo sapiens), sequence (P37231 whole entry, looked up, the tested form may be a part): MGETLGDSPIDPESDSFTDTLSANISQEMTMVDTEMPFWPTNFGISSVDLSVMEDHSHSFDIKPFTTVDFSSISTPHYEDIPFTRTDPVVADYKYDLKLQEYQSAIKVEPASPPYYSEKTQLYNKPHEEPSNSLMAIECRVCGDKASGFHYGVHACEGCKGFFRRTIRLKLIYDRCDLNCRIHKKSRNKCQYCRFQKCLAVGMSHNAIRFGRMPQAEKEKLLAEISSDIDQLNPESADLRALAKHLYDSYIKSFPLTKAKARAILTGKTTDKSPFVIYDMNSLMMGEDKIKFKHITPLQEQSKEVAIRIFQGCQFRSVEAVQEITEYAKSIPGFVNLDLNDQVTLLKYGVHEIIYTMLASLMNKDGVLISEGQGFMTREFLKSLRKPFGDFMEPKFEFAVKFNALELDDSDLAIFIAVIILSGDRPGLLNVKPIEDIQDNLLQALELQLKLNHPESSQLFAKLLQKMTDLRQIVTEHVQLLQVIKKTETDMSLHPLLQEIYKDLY
Retinoic acid receptor RXR-alpha (Homo sapiens), sequence (P19793 whole entry, looked up, the tested form may be a part): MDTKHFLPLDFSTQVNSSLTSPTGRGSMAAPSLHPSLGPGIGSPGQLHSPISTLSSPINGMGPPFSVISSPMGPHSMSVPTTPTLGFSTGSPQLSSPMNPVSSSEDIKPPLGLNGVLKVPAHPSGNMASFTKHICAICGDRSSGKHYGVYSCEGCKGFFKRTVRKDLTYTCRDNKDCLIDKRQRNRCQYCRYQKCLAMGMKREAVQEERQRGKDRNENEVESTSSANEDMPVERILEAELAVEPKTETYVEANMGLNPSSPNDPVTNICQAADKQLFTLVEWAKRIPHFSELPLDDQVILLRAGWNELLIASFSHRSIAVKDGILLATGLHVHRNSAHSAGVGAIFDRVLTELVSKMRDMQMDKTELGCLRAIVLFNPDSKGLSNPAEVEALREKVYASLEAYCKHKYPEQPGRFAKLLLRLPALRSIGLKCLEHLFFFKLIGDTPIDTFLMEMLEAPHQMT
Fatty acid synthase (Homo sapiens), sequence (P49327 whole entry, looked up): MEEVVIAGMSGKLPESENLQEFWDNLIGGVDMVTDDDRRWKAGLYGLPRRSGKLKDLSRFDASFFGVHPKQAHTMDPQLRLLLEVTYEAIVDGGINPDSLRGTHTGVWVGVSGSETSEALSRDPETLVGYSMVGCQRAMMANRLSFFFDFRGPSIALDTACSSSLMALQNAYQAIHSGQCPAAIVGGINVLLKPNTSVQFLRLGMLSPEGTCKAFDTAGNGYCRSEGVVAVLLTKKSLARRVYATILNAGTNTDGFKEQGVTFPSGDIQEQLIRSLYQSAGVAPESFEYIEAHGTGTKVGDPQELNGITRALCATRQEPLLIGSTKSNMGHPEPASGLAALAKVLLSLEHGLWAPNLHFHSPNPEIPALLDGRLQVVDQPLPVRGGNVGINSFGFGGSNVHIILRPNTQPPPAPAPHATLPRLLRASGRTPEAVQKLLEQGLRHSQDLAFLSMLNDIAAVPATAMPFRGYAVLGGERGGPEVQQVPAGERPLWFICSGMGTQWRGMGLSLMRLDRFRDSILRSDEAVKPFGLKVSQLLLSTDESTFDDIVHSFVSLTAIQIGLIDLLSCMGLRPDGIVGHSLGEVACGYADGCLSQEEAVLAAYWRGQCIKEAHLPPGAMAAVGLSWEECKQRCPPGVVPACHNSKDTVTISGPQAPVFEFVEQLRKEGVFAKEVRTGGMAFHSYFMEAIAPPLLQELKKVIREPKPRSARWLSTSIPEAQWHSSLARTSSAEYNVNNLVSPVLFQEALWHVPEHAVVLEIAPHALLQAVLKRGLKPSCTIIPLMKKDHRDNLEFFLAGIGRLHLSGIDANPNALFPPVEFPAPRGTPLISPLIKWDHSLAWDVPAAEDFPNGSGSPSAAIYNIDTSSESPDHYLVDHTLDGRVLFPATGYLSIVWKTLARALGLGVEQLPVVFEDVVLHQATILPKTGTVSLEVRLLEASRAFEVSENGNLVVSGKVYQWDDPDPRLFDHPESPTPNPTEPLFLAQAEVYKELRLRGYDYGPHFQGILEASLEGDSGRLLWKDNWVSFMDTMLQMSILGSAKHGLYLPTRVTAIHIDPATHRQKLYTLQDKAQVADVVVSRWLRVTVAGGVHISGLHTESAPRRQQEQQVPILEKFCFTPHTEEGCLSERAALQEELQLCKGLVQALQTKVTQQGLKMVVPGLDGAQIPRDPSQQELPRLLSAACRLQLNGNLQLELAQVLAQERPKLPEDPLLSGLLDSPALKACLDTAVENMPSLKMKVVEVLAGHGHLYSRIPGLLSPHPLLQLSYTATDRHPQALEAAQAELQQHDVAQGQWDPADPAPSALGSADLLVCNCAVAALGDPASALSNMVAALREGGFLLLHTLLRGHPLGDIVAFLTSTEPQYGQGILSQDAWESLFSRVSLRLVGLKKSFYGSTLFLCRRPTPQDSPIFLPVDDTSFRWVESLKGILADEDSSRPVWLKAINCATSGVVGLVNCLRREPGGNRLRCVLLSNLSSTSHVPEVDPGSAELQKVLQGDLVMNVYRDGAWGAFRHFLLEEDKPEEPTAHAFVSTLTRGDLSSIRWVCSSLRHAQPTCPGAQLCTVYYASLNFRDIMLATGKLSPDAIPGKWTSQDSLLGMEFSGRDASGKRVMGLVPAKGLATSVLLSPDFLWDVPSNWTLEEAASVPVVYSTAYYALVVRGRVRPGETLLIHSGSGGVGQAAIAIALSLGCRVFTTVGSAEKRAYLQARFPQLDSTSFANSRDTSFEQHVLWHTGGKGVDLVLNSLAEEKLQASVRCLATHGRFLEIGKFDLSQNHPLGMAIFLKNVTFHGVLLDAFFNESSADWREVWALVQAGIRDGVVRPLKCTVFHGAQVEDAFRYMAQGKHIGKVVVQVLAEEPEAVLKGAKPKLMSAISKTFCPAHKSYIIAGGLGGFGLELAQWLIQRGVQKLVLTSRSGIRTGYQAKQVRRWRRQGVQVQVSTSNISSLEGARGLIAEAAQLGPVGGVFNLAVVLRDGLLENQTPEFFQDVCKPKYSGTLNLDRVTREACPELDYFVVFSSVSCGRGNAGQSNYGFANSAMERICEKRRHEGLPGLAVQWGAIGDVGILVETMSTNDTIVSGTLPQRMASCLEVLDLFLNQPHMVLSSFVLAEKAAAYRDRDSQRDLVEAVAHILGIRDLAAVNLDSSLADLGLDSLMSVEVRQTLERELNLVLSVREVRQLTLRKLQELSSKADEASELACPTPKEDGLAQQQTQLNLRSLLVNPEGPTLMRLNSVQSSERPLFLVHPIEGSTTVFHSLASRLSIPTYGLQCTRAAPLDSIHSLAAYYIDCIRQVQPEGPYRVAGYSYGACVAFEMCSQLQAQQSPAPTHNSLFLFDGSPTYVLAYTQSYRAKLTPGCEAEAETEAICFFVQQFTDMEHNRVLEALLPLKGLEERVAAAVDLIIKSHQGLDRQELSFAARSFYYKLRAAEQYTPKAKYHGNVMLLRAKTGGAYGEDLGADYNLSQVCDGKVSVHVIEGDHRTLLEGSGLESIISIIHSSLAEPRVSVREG
Bile acid receptor (Homo sapiens), sequence (Q96RI1 whole entry, looked up, the tested form may be a part): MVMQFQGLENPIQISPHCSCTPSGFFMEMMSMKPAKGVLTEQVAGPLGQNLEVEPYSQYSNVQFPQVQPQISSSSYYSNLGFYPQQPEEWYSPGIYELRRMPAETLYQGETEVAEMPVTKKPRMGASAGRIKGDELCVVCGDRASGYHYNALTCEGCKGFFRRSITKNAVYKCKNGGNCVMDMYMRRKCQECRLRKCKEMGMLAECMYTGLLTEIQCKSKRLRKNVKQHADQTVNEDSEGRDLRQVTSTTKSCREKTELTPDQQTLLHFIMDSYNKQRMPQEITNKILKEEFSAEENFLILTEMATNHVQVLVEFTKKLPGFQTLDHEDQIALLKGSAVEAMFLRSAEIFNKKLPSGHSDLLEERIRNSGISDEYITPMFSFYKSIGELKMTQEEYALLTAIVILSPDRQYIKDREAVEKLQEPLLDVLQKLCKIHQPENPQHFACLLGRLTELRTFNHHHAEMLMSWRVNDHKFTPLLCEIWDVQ

With `CC[C@H](NC(=O)c1cc(F)ccc1NS(=O)(=O)c1cccc2cccnc12)c1ccccc1`, the outcome in test [1], in test [2], in test [3], in [4], in test [5] and in test [6] was inactive. The result in test [7], in test [8], in [9] and in test [13] was inactive. Also, the AC50 (commonly the concentration at which the activity in the assay is half-maximal) in test [10] is 59.2 µM (active); in test [11] it was 34 µM (active); in test [12] it was 47.1 µM (active).

As to `CCCC(=O)OCCC(C)C`, the molecule was called inactive in [1], in test [2], in test [3], in test [4], in test [5] and in [6]. Besides, the result in [7], in test [9], in [10], in [11] and in [13] was inactive. Also, the half-maximal activity concentration (AC50) in test [12] was 68.2 µM (active).

As to `CCCCOC(=O)CC(CC(=O)OCCCC)(OC(C)=O)C(=O)OCCCC`, the call in test [1], in test [2], in [4], in test [5], in test [6] and in test [7] was inactive. Also, the molecule was classed as inactive in [8], in test [14], in test [10], in test [11], in test [12] and in test [13].

As to `C[C@]12CC[C@@H]3c4ccc(O)cc4CC[C@H]3[C@@H]1CCC2=O`, the concentration at half-maximal activity (AC50) in test [1] is 22.6 µM (active) and 35.9 µM (active) and 30 µM (active); in [3], 32.1 µM (active); in test [15], 0.849 µM (active); in [11], 50 µM (active). For the same molecule, the call in test [1], in test [2], in test [3], in test [6], in test [7] and in [8] was inactive. For the same molecule, the outcome in test [10] and in [13] was inactive.

For the origin of these results see PubChem BioAssay (EPA / NIEHS).
